# Pf growth 96h: P. falciparum growth inhibition at 96 hour, primary screen for plastid delayed-death inhibitors | P. falciparum luciferase reporter growth, 96 h | 320,000 compounds, 6.9% hits | Potency, µM (top dose mostly 28.7 µM), without a hit: top-dose activity change, negative = inhibition, hits mostly inhibitors; also: % is scaled to controls: 0 for no effect and ±100 for the full control effect
#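 P. falciparum expressing integrated firefly luciferase grown in erythrocytes (2% hematocrit, 0.05% parasitemia final) with compounds for 96 hours at 37 C, 5% CO2. Growth inhibition read as loss of luminescence after adding luciferase detection reagent.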
# AMA1 RON2 block: inhibitors of Plasmodium falciparum AMA1-RON2 interaction; AlphaScreen AMA1-biotinylated RON2 peptide binding; Potency, µM (series often up to 58.2 µM), without a hit: top-dose activity change, negative = inhibition, hits mostly inhibitors; 360,000 compounds, 0.2% hits; AID 720542;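 also: 0% = vehicle wells and -100% = peptide control; nearly all actives have a fitted effect of over 45% in size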
#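 AMA1 (3D7) with his tag at 25 nM final met compounds first, then biotinylated RON2 peptide at 25 nM; detection used donor plus acceptor beads, 10 µg/mL apiece, read by AlphaScreen after 30 min at room temperature.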
# SARS PLpro yeast: SARS-CoV PLP inhibition in yeast | S. cerevisiae expressing SARS-CoV PLpro, growth rescue | Potency, µM (top dose mostly 32.9 µM), inactives show at the highest dose activity, positive = growth rescue, most hits filed as activators | 330,000 compounds, 0.19% hits | AID 485353; calls by dose curve; also: 0% is about no effect; nearly all actives have a fitted effect of over 55% in size
# Pf growth 48h: inhibits P. falciparum growth in the first generation, 48 h; P. falciparum luciferase growth in erythrocytes, 48 h; 310,000 compounds, 5.9% hits; Potency, µM (doses to about 28.7 µM), for inactives: at the highest dose activity change, negative = inhibition, usual class: inhibitors; also: % is scaled to controls: 0 for no effect and ±100 for the full control effect
#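 Firefly luciferase activity from engineered P. falciparum reports growth; inhibitors lower the luminescent signal. Cultures contained 2% hematocrit erythrocytes at 0.1% final parasitemia.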
# NS1 function inh: inhibitors of influenza NS1 protein function; Potency, µM (top dose mostly 46.1 µM), for the others: top-dose activity, positive = more growth; 270,000 compounds, 0.4% hits; calls by dose curve; also: actives are rising curves; nearly all actives have a fitted effect of over 50% in size
#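 Recovery from NS1-induced slow growth read by OD600 in budding yeast switched to galactose assay medium (pH 6.0, -URA) at 1:100 dilution. Compound 23 nl per well; the matching strain lacking NS1 serves as control.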
# HCV inh: HCV inhibition | Huh7.5.1 HCVcc-Cre infection, luciferase reporter, 44 h | Potency, µM (series often up to 41.8 µM), for inactives: at the top dose activity change, negative = inhibition, actives largely listed as inhibitors | 340,000 compounds, 3.4% hits; also: % is scaled to controls: 0 for no effect and ±100 for the full control effect
#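 Whole-lifecycle infectious HCVcc-Cre system; cells 1,000/well, compound then virus (~0.5 moi) added 4 h after plating, 44 h culture. Luciferase read 15 sec following 15 min substrate incubation, room temp.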
# * hit, by the source's call; ? = inconclusive; . = no result given; ! = a repeat was not active; [ ] = another dose, or the depositor's remark. Rows were chosen to be rich in hits. Some 12% of all compounds tested hit in one or more screens of this group. Unless noted, calls follow the shape of the dose curve; as a rule, active = well fitted curve in the direction sought with a large enough effect; inconclusive = small, poorly fitted or top-dose-only effect, or another doubt; inactive = no such curve, though single readings can be large; an effect the other way counts as inactive or inconclusive. Potency is read from the fitted curve at half-maximal effect.
SMILES,Pf growth 96h,AMA1 RON2 block,SARS PLpro yeast,Pf growth 48h,NS1 function inh,HCV inh
O=C(NCCc1ccccc1C(F)(F)F)C1CCC(=O)N(C2CC2)C1 (stereo not drawn),-11%,7%,3%,-6%,2%,.
O=C1c2ccccc2NC(c2ccc3c(c2)OCO3)N1O (stereo not drawn),0.37µM*,11%,9%,-26%,-13%,-21%
COc1ccc(Cc2nccc3cc(OC)c(OC)cc23)cc1OC,?,-4%,-1%,?,?,3.2µM*!
Cc1ccc(C[n+]2ccccc2)cc1,?,-4%,9%,9.3µM*,.,4.5µM*
COc1ccccc1Cc1noc(-c2cc(Cl)ccc2OC)n1,.,12%,0%,?,-2%,7.1µM*
Cc1ccc(NC(=O)CSc2nnc(Cc3cccn3C)n2-c2ccc(F)cc2)cc1,?,2%,1%,?,?,-29%
CCCCn1nc(C(=O)NCc2ccccc2CN2CCCC2)c2ccccc2c1=O,7.4µM*,-3%,1%,9.3µM*,.,?
CCOC(=O)N1CCC(NC(=O)c2cc(C(=O)NC3CCN(Cc4ccccc4)CC3)ccc2CO)CC1,10µM*,35%,2%,16%,.,10%
CC(C)C(=O)N1CCN(c2ccc(NC(=O)c3cccs3)cc2)CC1,104%,18%,-9%,?,6%,-1%
Cc1cc2c(=O)[nH]c(N)nc2nc1C,.,.,.,.,1%,.
O=C(CSc1nnc(NC(=O)C2CCC2)s1)Nc1ccccc1Br,2%,6%,2%,-7%,2%,12%
Cc1ccccc1OCCCN1C(=O)C(=O)c2cccc(C)c21,-18%,16µM*,-39%,?,-119%,?
Cc1nc([N+](=O)[O-])cn1-c1ccc(N)cc1,12µM*,8%,3%,5%,9%,-4%
CCc1noc(C)c1C(=O)Nc1nnc(CC(C)C)s1,3%,-3%,-2%,-24%,.,9%
CCOC(=O)C1CCN(C(=O)CNC(=O)Cn2c(C)cc3ccccc3c2=O)CC1,3.3µM*,-2%,-1%,3%,-12%,-1%
CCc1ccc(-c2cc(C(F)(F)F)n3nc(C(=O)Nc4c(C)nn(Cc5ccc(F)cc5)c4C)cc3n2)s1,3%[5.75 µM],11%,10%,?,15%,1.6µM*
CC(Oc1cccc(Cl)c1)C(=O)Nc1ccncc1 (stereo not drawn),5%,-3%,-3%,?,-2%,?
O=C(Cc1cccc(NC(=O)C2CCN(C(=O)C3CCC3)CC2)c1)Nc1cccc(C(=O)N2CCCC2)c1,?,9%,-2%,?,.,-22%
CC(C)Oc1ccc(CNC(=O)CCCN2C(=O)C(c3ccccc3)Oc3cccnc32)cc1 (stereo not drawn),-8%,-5%,-6%,-20%,-3%,11%
CCOC(=O)c1c(NC(=O)CNCC(O)CO)sc(C)c1C (stereo not drawn),?,2%,-9%,3%,-8%,?
O=C(C1CCN(S(=O)(=O)c2cccc3cccnc23)CC1)N1CCN(c2ccc(Cl)cc2)CC1,-25%,-5%,2%,.,15%,11µM*
COc1ccc(N(CC(=O)N2CCN(Cc3ccccc3)CC2)S(=O)(=O)c2ccccc2)cc1,5.9µM*,-5%,1%,?,-19%,18%
N=c1oc2ccc(Br)cc2cc1C(=O)NCc1ccc(F)cc1,2.6µM*,0%,-3%,-2%,-2%,4%
Cn1c(=O)c2[nH]c(/N=N\N3CCN(CCO)CC3)nc2n(C)c1=O,.,.,.,.,-5%,.
CC(C)(C)c1ccc(C(=O)c2c[nH]c(C(=O)NCCc3ccccn3)c2)cc1,?,5%,0%,10µM*,.,1%
CC1(C(=O)N2CCCCC2)CCN1C(=O)Cc1ccc(-c2ccccc2)cc1 (stereo not drawn),.,1%,.,.,.,.
CCOC(=O)N1CCN(C(=O)C[C@@H]2C[C@@]3(C(=O)OC)CC(C)(C)CC=C3N(Cc3cccc4ccccc34)C2=O)CC1,.,-18%,.,.,.,.
COc1ccc(Cl)cc1C(=O)Nc1ccc(NC(C)=O)cc1,35%,0%,-1%,-10%,-1%,?
